Measurements taken from PubChem BioAssay AID1159580 (chemical genetic matrix, 2015).
In all, about 5,500 compounds went through this assay and about 2,000 (36%) were called active. Another 18% or so got no clear call; they are omitted. No stated cut-off is given here; in the data, active means normalized growth mostly below about 0.91 (no sharp cut-off); inconclusive means no clear call, values can overlap the other calls; inactive means mostly above about 0.92. The list shows a part of the results.

Experiment: chemical genetic growth profiling, strain panel (AID 1159580);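 further: tested at 20 µM; growth read once vehicle control cultures reached saturation at 30 °C; 1 = growth at the plate median or of vehicle wells; lower values mean less growth of the strain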
Settings: S. cerevisiae deletion strains, growth OD
[1] = locus YDL101C, strain DUN1, active compounds read low
[2] = locus YHR030C, strain SLT2, active compounds read low
[3] = locus YGR078C, strain PAC10, active compounds read low
[4] = locus YNL322C, strain KRE1, active compounds read low

Measured: normalized growth

COc1cc(C(=O)Oc2c(Cl)cc(Cl)cc2C=Nc2ccc([N+](=O)[O-])cc2C#N)cc(OC)c1OC
inactive: locus YAR019C, strain CDC15, active compounds read low 0.988 | locus YBL105C, strain PKC1, active compounds read low 0.972 | locus YBR135W, strain CKS1, active compounds read low 0.969 | locus YBR136W, strain MEC1, active compounds read low 0.988 | locus YBR160W, strain CDC28, active compounds read low 0.974 | locus YDL017W, strain CDC7, active compounds read low 0.974 | locus YDL028C, strain MPS1, active compounds read low 0.977 | [1] 0.987 | locus YDL108W, strain KIN28, active compounds read low 0.982 | locus YDL132W, strain cdc53, active compounds read low 0.967 | locus YDR052C, strain DBF4, active compounds read low 0.989 | locus YDR054C, strain cdc34, active compounds read low 0.968 | locus YDR226W, strain ADK1, active compounds read low 0.978 | locus YFL009W, strain cdc4, active compounds read low 0.961 | locus YFL029C, strain CAK1, active compounds read low 0.983 | locus YFR003C, strain YPI1, active compounds read low 0.975 | locus YFR028C, strain CDC14, active compounds read low 0.973 | locus YIL147C, strain SLN1, active compounds read low 0.979 | locus YJL128C, strain PBS2, active compounds read low 0.928 | locus YJR016C, strain ILV3, active compounds read low 0.986 | locus YJR066W, strain TOR1 (second series), active compounds read low 0.812 | locus YKL193C, strain SDS22, active compounds read low 0.965 | locus YMR001C, strain CDC5, active compounds read low 0.98 | locus YMR277W, strain FCP1, active compounds read low 0.97 | locus YNL006W, strain LST8, active compounds read low 0.991 | locus YNL161W, strain CBK1, active compounds read low 0.98 | locus YNL207W, strain RIO2, active compounds read low 0.981 | locus YNL222W, strain SSU72, active compounds read low 0.975 | locus YOL078W, strain AVO1, active compounds read low 0.975 | locus YOR329C, strain SCD5, active compounds read low 0.971 | locus YPL209C, strain IPL1, active compounds read low 0.976 | locus YPR025C, strain CCL1, active compounds read low 0.963 | locus YPR106W, strain ISR1, active compounds read low 0.971 | locus YPR111W, strain DBF20, active compounds read low 0.945 | strain NNK1, active compounds read low 0.979 | strain TSCII, active compounds read low 0.98
active: locus YDL214C, strain PRR2, active compounds read low 0.56 | locus YDR477W, strain SNF1, active compounds read low 0.598 | locus YER123W, strain YCK3, active compounds read low 0.352 | locus YER133W, strain GLC7, active compounds read low 0.553 | locus YFR019W, strain FAB1, active compounds read low 0.593 | locus YGR040W, strain KSS1, active compounds read low 0.622 | locus YGR052W, strain FMP48, active compounds read low 0.508 | locus YGR092W, strain DBF2, active compounds read low 0.302 | [2] 0.324 | locus YHR079C, strain IRE1, active compounds read low 0.371 | locus YHR082C, strain KSP1, active compounds read low 0.497 | locus YHR205W, strain SCH9, active compounds read low 0.429 | locus YJL095W, strain BCK1, active compounds read low 0.408 | locus YJL157C, strain FAR1, active compounds read low 0.565 | locus YJR066W, strain TOR1, active compounds read low 0.366 | locus YKL048C, strain ELM1, active compounds read low 0.765 | locus YKL067W, strain YNK1, active compounds read low 0.558 | locus YKL101W, strain HSL1, active compounds read low 0.654 | locus YKL203C, strain TOR2, active compounds read low 0.678 | locus YLR113W, strain HOG1, active compounds read low 0.458 | locus YLR133W, strain CKI1, active compounds read low 0.543 | locus YLR403W, strain SFP1, active compounds read low 0.439 | locus YML070W, strain DAK1, active compounds read low 0.544 | locus YMR205C, strain PFK2 (second series), active compounds read low 0.59 | locus YNL020C, strain ARK1, active compounds read low 0.503 | locus YNL183C, strain NPR1, active compounds read low 0.465 | locus YNL307C, strain MCK1 (second series), active compounds read low 0.5 | locus YOL136C, strain PFK27, active compounds read low 0.492 | locus YOR061W, strain CKA2, active compounds read low 0.439 | locus YOR119C, strain RIO1, active compounds read low 0.549 | locus YOR231W, strain MKK1, active compounds read low 0.46 | locus YPL031C, strain PHO85, active compounds read low 0.572 | locus YPL153C, strain RAD53, active compounds read low 0.581 | locus YPL204W, strain HRR25, active compounds read low 0.548 | locus YPL256C, strain CLN2, active compounds read low 0.431

CCN(CC)CCCCCCCCOC(=O)c1cc(OC)c(OC)c(OC)c1
inactive: locus YAL040C, strain CLN3, active compounds read low 1.01 | locus YDR363W, strain ESC2, active compounds read low 1.01 | locus YER002W, strain NOP16, active compounds read low 0.999 | [3] 1.01 | locus YNL175C, strain NOP13, active compounds read low 1.01 | locus YNL197C, strain WHI3, active compounds read low 1.02 | locus YNL224C, strain SQS1, active compounds read low 0.985 | [4] 0.992 | locus YOR083W, strain WHI5 (second series), active compounds read low 1.03

COC(=O)c1ccc([N+](=O)[O-])cc1Cl
inactive: locus YAL013W, strain DEP1, active compounds read low 0.991 | locus YBR229C, strain ROT2, active compounds read low 0.998 | locus YCL061C, strain MRC1, active compounds read low 1 | [1] 0.989 | locus YDL134C, strain PPH21, active compounds read low 0.983 | locus YDR150W, strain NUM1, active compounds read low 0.923 | locus YEL061C, strain CIN8, active compounds read low 0.988 | [3] 0.993 | [2] 0.989 | locus YHR087W, strain rtc3, active compounds read low 1.01 | locus YJL187C, strain SWE1, active compounds read low 0.991 | locus YJR043C, strain POL32, active compounds read low 1.02 | locus YJR075W, strain HOC1, active compounds read low 0.996 | locus YLR039C, strain RIC1, active compounds read low 0.983 | locus YLR058C, strain SHM2 (second series), active compounds read low 0.983 | locus YLR085C, strain ARP6, active compounds read low 0.881 | locus YLR262C, strain YPT6, active compounds read low 1 | locus YML094W, strain GIM5, active compounds read low 0.964 | locus YMR219W, strain ESC1, active compounds read low 0.992 | locus YMR263W, strain SAP30, active compounds read low 0.992 | locus YMR307W, strain GAS1, active compounds read low 1.05 | locus YNL128W, strain TEP1, active compounds read low 0.985 | locus YNL153C, strain GIM3, active compounds read low 1.01 | locus YNL298W, strain CLA4 (second series), active compounds read low 0.97 | [4] 1 | locus YNR030W, strain Alg12, active compounds read low 1.01 | locus YOL006C, strain TOP1, active compounds read low 0.756 | locus YPL055C, strain LGE1, active compounds read low 0.95 | locus YPL241C, strain CIN2, active compounds read low 0.992 | locus YPR135W, strain CTF4, active compounds read low 1.03
